Our source for the Potency values is PubChem BioAssay (Tox21).

“And” between values parts separate entries of the source, which are not always exact repeats. Equal entries are not always repeated. Inconclusive results are not listed. The source made the active and inactive calls. Calls follow the shape of the dose curve; as a rule, active = well fitted curve in the direction sought with a large enough effect in the repeat runs; inconclusive = weak or mixed curves; inactive = no such curve, though single readings can be large; an effect the other way counts as inactive or inconclusive.

Test [1] can be described thus: qHTS RealTime-Glo MT Cell Viability Assay in HEK293 cells - 0 hour (AID 1224880). Also: top concentration of the series differs between compounds; nearly all actives have a fitted effect of over 45% in size. The essentials: (§1)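 HEK293 + NanoLuc + prosubstrate, 600 cells/well; 5 h, 37 C/5% CO2; compound 23 nL in DMSO by pintool; 37 C; luminescence read at 0, 8, 16, 24, 32 and 40 h time points.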
(In general: qHTS replaces the single test concentration by a dilution series.)

The nature of test [2]: A CellTox Green Cytotoxicity Assay to monitor cytotoxicity in HepG2 cells - 0 hour (AID 1224882). Also: nearly all actives have a fitted effect of over 35% in size. In short, it runs like this: (§2)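 Measurements at 0, 8, 16, 24, 32 and 40 h of treatment captured CellTox Green fluorescence in HepG2 cells that had been co-plated with reagent and preincubated 5 h at 37 C/5% CO2.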
Test [3] in a line: A CellTox Green Cytotoxicity Assay to monitor cytotoxicity in HEK293 cells - 8 hour (AID 1224884). Also: nearly all actives have a fitted effect of over 35% in size. In short, it runs like this: (§3)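 Tox21 screen in HEK293: membrane-impermeant cyanine dye fluoresces on binding dead-cell DNA; compound pinned 5 h post-seeding, plates held at 37 C, signal read repeatedly through 40 h.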
The nature of test [4]: qHTS RealTime-Glo MT Cell Viability Assay in HepG2 cells - 16 hour (AID 1224885). Also: nearly all actives have a fitted effect of over 50% in size. Also: potency is read from the fitted curve at half-maximal effect. The essentials: (§4)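 Cells + NanoLuc/prosubstrate dispensed (600 cells/well) → 5 h at 37 C/5% CO2 → compounds in DMSO transferred → 40 h incubation at 37 C, luminescence read at 0, 8, 16, 24, 32, 40 h.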
Test [5] is described as follows: A CellTox Green Cytotoxicity Assay to monitor cytotoxicity in HEK293 cells - 16 hour (AID 1224888). Also: nearly all actives have a fitted effect of over 35% in size. The essentials:
as §3

Test [6] in a line: qHTS RealTime-Glo MT Cell Viability Assay in HepG2 cells - 0 hour (AID 1224889). Also: nearly all actives have a fitted effect of over 50% in size. Also: potency is read from the fitted curve at half-maximal effect. In short, it runs like this: as §4
Test [7] is described as follows: A CellTox Green Cytotoxicity Assay to monitor cytotoxicity in HEK293 cells - 32 hour (AID 1224881). Also: nearly all actives have a fitted effect of over 40% in size. The essentials: as §3
Test [8] is described as follows: A CellTox Green Cytotoxicity Assay to monitor cytotoxicity in HepG2 cells - 32 hour (AID 1224883). Also: nearly all actives have a fitted effect of over 50% in size. Also: potency is read from the fitted curve at half-maximal effect. The essentials:
as §2

A short description of test [9]: qHTS RealTime-Glo MT Cell Viability Assay in HEK293 cells - 24 hour (AID 1224886). Also: nearly all actives have a fitted effect of over 50% in size. Also: potency is read from the fitted curve at half-maximal effect. In short, it runs like this:
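Tox21 10K qHTS, HEK293, 600 cells/well, RealTime-Glo reagent co-dispensed with cells; 5 h preincubation, compound by pintool, 37 C, luminescence at 0–40 h.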

Test [10] in a line: qHTS RealTime-Glo MT Cell Viability Assay in HEK293 cells - 8 hour (AID 1224887). Also: nearly all actives have a fitted effect of over 50% in size. Also: potency is read from the fitted curve at half-maximal effect. The essentials:
as §1

As to `CC(=O)Oc1ccc2c(c1)CC[C@@H]1[C@@H]2CC[C@]2(C)[C@@H](O)CC[C@@H]12`, the Potency entry in test [1], in test [2], in test [3], in test [4], in [5] and in [6] was “inactive” each time.
Consider `NC(=O)Cn1c(=O)cc(CCN2CCN(c3nccc4sccc34)CC2)c2ccc(F)cc21`, for which the Potency entry in test [7], in test [2], in [8], in test [3] and in [5] was “inactive” throughout. Further, the Potency in test [9] was 49 µM (active); in test [6], 13.8 µM (active).
For `O=C(N[C@@H](c1ccccc1)[C@@H]1CCCCN1)c1cccc(C(F)(F)F)c1Cl`, the Potency entry in test [2], in [3], in test [5] and in test [6] was “inactive” in each case. Moreover, the Potency in test [9] was 24.5 µM (active).
For the compound `CC(=O)CC(c1ccc([N+](=O)[O-])cc1)c1c(O)c2ccccc2oc1=O` (stereo unspecified), the Potency result in [7], in test [2], in test [8], in test [3], in test [4] and in [9] was “inactive” in each case. In addition, the Potency result in test [10], in [5] and in test [6] was “inactive” throughout.
Turning to `CCN(Cc1cccc(S(=O)(=O)O)c1)c1ccc(C(=C2C=CC(=[N+](CC)Cc3cccc(S(=O)(=O)[O-])c3)C=C2)c2ccccc2)cc1`, the Potency result in [7], in test [2], in test [8], in [3], in test [4] and in [9] was “inactive” each time. For the same compound, the Potency result in [10] and in [5] was “inactive” throughout.
Take `CCCCCCCC/C=C\CCCCCCCC(=O)OC(CO)CO`: the Potency entry in test [7], in test [2], in [8], in test [3], in [4] and in test [9] was “inactive” throughout. The Potency result in test [5] and in [6] was “inactive” in each case.
For the compound `CC(C)CCCCCCOC(=O)CCCCC(=O)OCCCCCCC(C)C`, the Potency entry in test [1], in test [2], in [3], in test [4], in test [9] and in [10] was “inactive” in each case. Besides, the Potency entry in test [5] and in test [6] was “inactive” in each case.
As to `O=C(CCC1CCN(Cc2ccccc2)CC1)c1ccc2c(c1)NCCCC2`, the Potency result in test [1], in [2], in test [3], in test [4], in test [5] and in test [6] was “inactive” in each case. The Potency in test [9] and in test [10] was 9.52 µM (active) throughout.
`c1cc[c]([Bi]([c]2ccccc2)[c]2ccccc2)cc1`: the Potency result in test [7], in [2], in test [3], in test [4], in test [10] and in [5] was “inactive” each time. Moreover, the Potency entry in test [6] was “inactive”.
With `O=C(Nc1ccc([N+](=O)[O-])cc1)Nc1ccc([N+](=O)[O-])cc1`, the Potency entry in test [1], in [2], in test [3], in [5] and in [6] was “inactive” each time. The Potency in test [9] is 8.49 µM (active).
Turning to `CC1=C(C=O)C(C)(C)CCC1`, the Potency entry in test [2], in [8], in test [3], in test [4] and in test [6] was “inactive” each time.
As to `CN1CCN(CCCN2c3ccccc3Sc3ccc(S(=O)(=O)N(C)C)cc32)CC1`, the Potency result in test [2], in [3] and in [5] was “inactive” throughout. Further, the Potency in [8] was 26.8 µM (active).
As to `Nc1nccs1`, the Potency entry in [1], in test [2], in test [8], in test [4], in test [9] and in test [10] was “inactive” throughout. The Potency result in [6] was “inactive”.
For `O=C(N/N=C/c1ccc([N+](=O)[O-])o1)c1ccc(O)cc1`, the Potency result in test [2], in test [3], in [5] and in [6] was “inactive” each time.
Regarding `CNCCCC1c2ccccc2C=Cc2ccccc21`, the Potency result in test [2], in test [3], in test [10] and in test [5] was “inactive” each time. Also, the Potency in [8] is 23.9 µM (active).
For `NC(=O)N(O)[C@@H]1C=C[C@H](Oc2cccc(Oc3ccc(F)cc3)c2)C1`, the Potency entry in [1], in [2], in test [3], in test [4], in [5] and in [6] was “inactive” throughout. The Potency in [8] was 38.9 µM (active); in [9] it was 15.5 µM (active).
`COC(OC)(C(=O)c1ccccc1)c1ccccc1`: the Potency result in test [7], in test [2], in test [8], in test [3], in test [4] and in test [9] was “inactive” throughout. For the same compound, the Potency result in test [10] and in [5] was “inactive” throughout.
Turning to `CCCCCC=CCC=CCCCCCCCC(=O)OCC`, the Potency result in test [7], in [2], in [8], in test [3], in test [4] and in test [9] was “inactive” throughout. Besides, the Potency entry in [10], in test [5] and in [6] was “inactive” in each case.
Turning to `CN(C)CCOC1=Cc2ccccc2Sc2ccc(Cl)cc21`, the Potency entry in test [2], in test [3], in test [9], in test [10] and in test [5] was “inactive” throughout.
In the case of `COCc1c(C(C)C)nc(C(C)C)c(/C=C/[C@@H](O)C[C@@H](O)CC(=O)O)c1-c1ccc(F)cc1`, the Potency result in test [7], in test [2], in test [3] and in test [5] was “inactive” in each case. Also, the Potency in [8] is 338 nM (active) and 4.84 µM (active).
With `Cc1cc2nc3ccc(=[N+](C)C)cc-3sc2cc1N`, the Potency result in test [7], in [2], in test [8], in test [3] and in test [5] was “inactive” throughout. Further, the Potency is 9.52 µM (active) in test [4], 2.68 µM (active) in test [9] and 1.9 µM (active) in test [10].
For `COc1cc2ncnc(Nc3ccc(F)c(Cl)c3)c2cc1OCCCN1CCOCC1`, the Potency result in test [2], in test [3] and in test [5] was “inactive” throughout. Moreover, the Potency was 23.9 µM (active) in test [8], 9.52 µM (active) in [9] and 10.7 µM (active) in [10].
